Data taken from PubChem BioAssay AID1159580 (chemical genetic matrix, 2015).
In all, about 5,500 compounds went through this assay and about 2,000 (36%) were called active. Roughly 18% stayed inconclusive and do not appear here. Rule as the data show it: active = normalized growth mostly below about 0.91 (no sharp cut-off); inconclusive = no clear call, values can overlap the other calls; inactive = mostly above about 0.92. The list shows a part of the results.

Experiment: chemical genetic growth profiling, strain panel (AID 1159580);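 also: tested at 20 µM; growth read once vehicle control cultures reached saturation at 30 °C; 1 = growth at the plate median or of vehicle wells; lower values mean less growth of the strain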
Conditions: S. cerevisiae deletion strains, growth OD

Measured: normalized growth

COc1ccc(OC)c(-c2ccn[nH]2)c1OCc1ccccc1
inactive: locus YAR019C, strain CDC15, stronger effect = lower value 0.995 | locus YBL105C, strain PKC1, stronger effect = lower value 0.998 | locus YBR135W, strain CKS1, stronger effect = lower value 0.994 | locus YBR136W, strain MEC1, stronger effect = lower value 0.987 | locus YBR160W, strain CDC28, stronger effect = lower value 0.994 | locus YDL017W, strain CDC7, stronger effect = lower value 0.997 | locus YDL028C, strain MPS1, stronger effect = lower value 0.974 | locus YDL101C, strain DUN1, stronger effect = lower value 0.979 | locus YDL108W, strain KIN28, stronger effect = lower value 0.987 | locus YDL132W, strain cdc53, stronger effect = lower value 0.987 | locus YDL214C, strain PRR2, stronger effect = lower value 0.893 | locus YDR052C, strain DBF4, stronger effect = lower value 0.989 | locus YDR054C, strain cdc34, stronger effect = lower value 0.985 | locus YDR226W, strain ADK1, stronger effect = lower value 0.998 | locus YDR477W, strain SNF1, stronger effect = lower value 0.905 | locus YER123W, strain YCK3, stronger effect = lower value 0.762 | locus YER133W, strain GLC7, stronger effect = lower value 0.886 | locus YFL009W, strain cdc4, stronger effect = lower value 0.998 | locus YFL029C, strain CAK1, stronger effect = lower value 0.995 | locus YFR003C, strain YPI1, stronger effect = lower value 0.993 | locus YFR019W, strain FAB1, stronger effect = lower value 0.832 | locus YFR028C, strain CDC14, stronger effect = lower value 0.993 | locus YGR040W, strain KSS1, stronger effect = lower value 0.874 | locus YGR052W, strain FMP48, stronger effect = lower value 0.948 | locus YGR092W, strain DBF2, stronger effect = lower value 0.864 | locus YHR030C, strain SLT2, stronger effect = lower value 0.986 | locus YHR079C, strain IRE1, stronger effect = lower value 0.999 | locus YHR082C, strain KSP1, stronger effect = lower value 0.974 | locus YHR205W, strain SCH9, stronger effect = lower value 0.97 | locus YIL147C, strain SLN1, stronger effect = lower value 0.97 | locus YJL095W, strain BCK1, stronger effect = lower value 0.953 | locus YJL128C, strain PBS2, stronger effect = lower value 0.981 | locus YJL157C, strain FAR1, stronger effect = lower value 0.887 | locus YJR016C, strain ILV3, stronger effect = lower value 1 | locus YJR066W, strain TOR1 (second series), stronger effect = lower value 0.808 | locus YJR066W, strain TOR1, stronger effect = lower value 0.96 | locus YKL048C, strain ELM1, stronger effect = lower value 0.948 | locus YKL067W, strain YNK1, stronger effect = lower value 0.907 | locus YKL101W, strain HSL1, stronger effect = lower value 0.926 | locus YKL193C, strain SDS22, stronger effect = lower value 0.989 | locus YKL203C, strain TOR2, stronger effect = lower value 0.953 | locus YLR113W, strain HOG1, stronger effect = lower value 1.01 | locus YLR133W, strain CKI1, stronger effect = lower value 0.924 | locus YLR403W, strain SFP1, stronger effect = lower value 0.883 | locus YML070W, strain DAK1, stronger effect = lower value 0.877 | locus YMR001C, strain CDC5, stronger effect = lower value 0.993 | locus YMR205C, strain PFK2 (second series), stronger effect = lower value 0.908 | locus YMR277W, strain FCP1, stronger effect = lower value 0.993 | locus YNL006W, strain LST8, stronger effect = lower value 0.985 | locus YNL020C, strain ARK1, stronger effect = lower value 0.903 | locus YNL161W, strain CBK1, stronger effect = lower value 0.995 | locus YNL183C, strain NPR1, stronger effect = lower value 0.969 | locus YNL207W, strain RIO2, stronger effect = lower value 0.997 | locus YNL222W, strain SSU72, stronger effect = lower value 1 | locus YNL307C, strain MCK1 (second series), stronger effect = lower value 0.922 | locus YOL078W, strain AVO1, stronger effect = lower value 0.994 | locus YOL136C, strain PFK27, stronger effect = lower value 0.908 | locus YOR061W, strain CKA2, stronger effect = lower value 0.871 | locus YOR119C, strain RIO1, stronger effect = lower value 0.936 | locus YOR231W, strain MKK1, stronger effect = lower value 0.992 | locus YOR329C, strain SCD5, stronger effect = lower value 0.999 | locus YPL031C, strain PHO85, stronger effect = lower value 0.87 | locus YPL153C, strain RAD53, stronger effect = lower value 0.869 | locus YPL204W, strain HRR25, stronger effect = lower value 0.892 | locus YPL209C, strain IPL1, stronger effect = lower value 0.994 | locus YPL256C, strain CLN2, stronger effect = lower value 1.02 | locus YPR025C, strain CCL1, stronger effect = lower value 0.994 | locus YPR106W, strain ISR1, stronger effect = lower value 1 | locus YPR111W, strain DBF20, stronger effect = lower value 0.999 | strain NNK1, stronger effect = lower value 0.994 | strain TSCII, stronger effect = lower value 0.992
